Measurements published in PubChem BioAssay AID463173 (ICCB-Longwood Screening Facility, Harvard Medical School, 2010).
Hit rate of the full screen: of about 52,000 compounds, about 4,300 (8.3%) were called active. This excerpt belongs to a sample that is enriched for actives. Unmarked numbers belong to inactive results. Rule as the data show it: active = survival mostly below about 52% (no sharp cut-off); inactive = mostly above about 56%.

System: DeltatarO mutant
Assay: growth inhibition of S. aureus wild type versus tarO mutant, primary screen, teichoic acid synthesis inhibitors, RN4220, OD600 (AID 463173)
Conditions: OD600, 18 h, active compounds read low, screened at 18.75 µg/mL (by protocol)

Row | SMILES | survival
1 | COc1ccccc1OCC(=O)N(Cc1ccco1)Cc1ccccc1F | 64%
2 | COc1ccc(S(=O)(=O)c2nnn(-c3ccc(C)c(Cl)c3)c2C)cc1 | 99%
3 | N#C/C(=C\c1ccc(-c2ccc(F)cc2F)o1)c1nc2ccccc2[nH]1 | 22% (active)
4 | Cc1ccc(-n2nc(C(=O)N(C)c3ccccc3Cl)c3c4ccccc4n(C)c3c2=O)cc1 | 88%
5 | CCCN1CC=C2C(C1)C(c1ccc(C(=O)OC)cc1)C(C#N)=C(N)C2(C#N)C#N (stereo not drawn) | 51% (active)
6 | Cc1ccc(-c2c(CN3CCN(c4cc(Cl)ccc4C)CC3)csc2C)cc1 | 51%
7 | COc1cccc(CNC(=O)c2cc(=O)[nH]c3ccc(S(=O)(=O)N4CCCC4)cc23)c1 | 60%
8 | CN1CCc2c(sc(N)c2C(=O)O)C1 | 80%
9 | Cc1csc2nc(COC(=O)COc3ccccc3F)cc(=O)n12 | 64%
10 | COc1ccc(N2CCN(C(=O)c3c(C)nn(-c4ccc(F)cc4)c3-n3cccc3)CC2)cc1 | 69%
11 | O=C(NCCC1=CCCCC1)C1CCN(C(=O)N2CCOc3ccc(Cl)cc32)CC1 | 47% (active)
12 | COC(=O)c1ccccc1NC(=O)c1cnc2c(-c3cccc(C)c3)c(C)nn2c1C | 128%
13 | COc1ccc(-n2ccnc(NCCc3ccccc3)c2=O)cc1OC | 102%
14 | COc1ccc(NC(=O)C(=O)NCC(c2cccnc2)N2CCc3ccccc32)cc1OC (stereo not drawn) | 61%
15 | CC(C)(C)C1CCc2nc(NC(=O)COc3ccccc3[N+](=O)[O-])sc2C1 (stereo not drawn) | 106%
16 | Cn1c(=O)c2cc(C(=O)N3CCN(c4ccc(Cl)cc4)CC3)sc2c2ccccc21 | 56% (active)
17 | CCOc1ccc(C(=O)Nc2ccc3oc(-c4ccc(Br)cc4)nc3c2)cc1 | 68%
18 | O=S(=O)(NCC(c1ccco1)S(=O)(=O)c1cccs1)c1ccc(F)c(C(F)(F)F)c1 (stereo not drawn) | 37% (active)
19 | Cc1nc(CC(=O)Nc2cc(Cl)ccc2C)cs1 | 45% (active)
20 | CCOC(=O)c1ccc(N2C(=O)c3n[nH]c(C)c3C2c2ccc(C(C)C)cc2)cc1 (stereo not drawn) | 86%
21 | CCCCn1c(=N)n(CCOc2ccccc2OC)c2ccccc21 | 56%
22 | COc1cccc(NC(=O)Nc2ccc3snnc3c2)c1 | 68%
23 | CN1CCN(CC(=O)NCCc2ccc(F)cc2)CC1 | 83%
24 | CC(C)NC(=O)c1ccc(CSc2nc3ccncc3n2Cc2cccc(F)c2)cc1 | 77%

Row | SMILES | survival
25 | Cn1c(=O)oc2cc(S(=O)(=O)N3CCC(C(=O)NCc4ccccc4Cl)CC3)ccc21 | 125%
26 | Cc1ccccc1OCC(=O)Nc1ccc(S(=O)(=O)Nc2ncccn2)cc1 | 133%
27 | CC(C)CCN1C(=O)c2ccccc2CC1(C)C(=O)NC1CCC(C)CC1 (stereo not drawn) | 100%
28 | Cc1cc(C)c2oc(C(=O)Nc3ccc(S(=O)(=O)N4CCC(C)CC4)cc3)cc(=O)c2c1 | 48%
29 | Cc1ccc(S(=O)(=O)Nc2cc(Cl)c3oc4c(c3c2)CCCC4)cc1 | 117%
30 | Cc1ccc(S(=O)(=O)N2CCN(Cc3ccc4c(c3)OCO4)CC2)cc1 | 70%
31 | CCc1cccc(CC)c1N(COC)C(=O)Cn1c(CC)nc2ccccc21 | 69%
32 | Cc1ccc(Cl)cc1N1CCN(C(=O)C2CCCN(Cc3nc(-c4cccc(Cl)c4)oc3C)C2)CC1 (stereo not drawn) | 66%
33 | Clc1cccc(-n2ncc3c(N4CCN(Cc5ccccc5)CC4)ncnc32)c1 | 25% (active)
34 | CCn1c(SC)nnc1C1CCCN(Cc2ccccc2)C1 (stereo not drawn) | 100%
35 | Clc1ccccc1Cn1c(-c2cccs2)nc2ccccc21 | 11% (active)
36 | CCc1cccc(CC)c1NC(=O)Cn1nnc2sc3c(c2c1=O)CCCC3 | 142%
37 | COc1ccc(Cn2nnnc2C(c2ccccn2)N2CCc3ccccc3C2)cc1 (stereo not drawn) | 74%
38 | Cc1cc(C)c(NC(=O)C2CCN(c3nc4ccccc4[nH]3)CC2)c(C)c1 | 102%
39 | COc1ccc(CCNC(=O)c2c(Nc3ccccc3C)sc(C(=O)c3ccccc3)c2N)cc1OC | 66%
40 | COCCCNC(=O)N1[C@H](c2cccs2)[C@@H](C)C(=O)[C@@H](C)[C@@H]1c1cccs1 | 47%
41 | CCOC(=O)c1ccc(NC(=O)C(Cc2ccccc2)NS(=O)(=O)c2ccc(Br)s2)cc1 (stereo not drawn) | 90%
42 | Cc1cc(C)cc(NC(=O)CN(c2cc(C(F)(F)F)ccc2Cl)S(=O)(=O)c2ccccc2)c1 | 79%
43 | Cc1cc(C)c(NC(=O)Cc2csc(C)n2)c(Cl)c1 | 48%
44 | CCOc1ccc(CNC(=O)c2cc3ccccn3n2)cc1 | 52% (active)
45 | COc1ccc(OC(=O)c2cn(-c3cccc(OC)c3)c(=O)c3ccccc23)cc1 | 80%
46 | Cc1ccc(NS(=O)(=O)c2ccc3[nH]c4c(c3c2)CCCCCC4)cc1C | -1% (active)
47 | Cc1ccccc1NC(=O)CSc1nc(-c2cccs2)nc2cc(=O)[nH]n12 | 93%
48 | O=C(O)CSc1nc2c(c(C(F)(F)F)n1)CCc1ccccc1-2 | 96%

Row | SMILES | survival
49 | Cc1c(-c2ccc(Cl)cc2)c(=O)oc2c(CN3CCOCC3)c(O)ccc12 | 82%
50 | COc1ccc(N2CCN(c3ccc(-c4nc(-c5cccc(C)c5)no4)cc3[N+](=O)[O-])CC2)cc1 | 75%
51 | Oc1c(C(c2ccc(Cl)cc2Cl)N2CCCC2)sc2nc(-c3ccco3)nn12 (stereo not drawn) | 68%
52 | CCOc1ccc(CNS(=O)(=O)c2ccc3[nH]c(=O)ccc3c2)cc1 | 85%
53 | CCCSc1ncc(Cl)c(C(=O)Nc2sc3c(c2C(=O)OC)CCCC3)n1 | 53%
54 | Cc1ccc(Cl)cc1NC(=O)Cn1c(=O)c(CNc2ccccc2)cc2cc3c(cc21)OCCO3 | 95%
55 | CCOC(=O)c1c(S(=O)(=O)N2CCN(c3cccc(C(F)(F)F)c3)CC2)c(C)n(C)c1C | 116%
56 | O=C(NC1CCCCCC1)c1ccc2c(c1)sc1nc(-c3ccc(F)cc3)cn12 | 85%
57 | C=CCn1c(SC(C)C)nc2sc3c(c2c1=O)CCCC3 | 71%
58 | CC(=O)c1ccc(NC(=O)C2CCCN(S(=O)(=O)c3cn(C)cn3)C2)cc1 (stereo not drawn) | 94%
59 | O=C(Nc1ccc(C(F)(F)F)cc1)C(Cc1ccccc1)n1cccc1 (stereo not drawn) | -4% (active)
60 | CCCN1C(=O)c2oc3cc(C)cc(C)c3c(=O)c2C1c1ccc(F)cc1 (stereo not drawn) | 49% (active)
61 | CC(=O)N1C(=O)/C(=C2\SC(=S)N(C(C)C(=O)O)C2=O)c2ccccc21 (stereo not drawn) | 112%
62 | Cc1ccc(NC(=O)C(Cc2ccccc2)NS(=O)(=O)c2cccc3nsnc23)c(C)c1 (stereo not drawn) | 125%
63 | CC(C)COc1ccc(C(=O)Nc2cccc(-c3nc4ccccc4[nH]3)c2)cc1 | 43% (active)
64 | Cc1cccc(C(=O)Nc2ccc3oc(-c4ccncc4)nc3c2)c1 | 62%
65 | CC(C)=CCc1c(O)cc(O)c2c1OC(c1ccccc1)CC2=O (stereo not drawn) | 1% (active)
66 | COc1ccc(CCNC(=O)c2csc3c2CCCCC3)c(OC)c1 | 66%
67 | COc1cccc2sc(N3CCN(C(=O)CS(=O)(=O)c4ccc(Cl)cc4)CC3)nc12 | -4% (active)
68 | CCOC(=O)c1sc(NC(=O)C2c3ccccc3Oc3ccccc32)c(C(=O)OCC)c1C | 124%
69 | CCCCN1CC(c2nc3ccccc3n2CCCCOc2cc(C)ccc2C)CC1=O (stereo not drawn) | 15% (active)
70 | CCOC(=O)c1scc(-c2ccccc2)c1S(=O)(=O)Nc1cc(OC)cc(OC)c1 | 89%
71 | COc1ccc(NC(=O)Cn2cc(C(=O)C3CC3)c3ccccc32)cc1 | 88%
72 | COc1ccc(CN(C(=O)c2ccc(OCC(C)C)cc2)C2CCS(=O)(=O)C2)cc1 (stereo not drawn) | 93%

Row | SMILES | survival
73 | CCOC(=O)/C(C#N)=C\c1ccc(Br)s1 | 93%
74 | COC(=O)c1ccc(NC(=O)CC2C(=O)N(c3cccc(OC)c3)C(=O)N2Cc2cccc(OC)c2)cc1 (stereo not drawn) | 105%
75 | Cc1cc(C)c(NC(=O)Cn2ccn(-c3cccc(Cl)c3)c(=O)c2=O)c(C)c1 | 57%
76 | Cc1cccc(C)c1-n1ncc(C(=O)NCCN2CCOCC2)c1C1CCN(C(=O)OC(C)(C)C)CC1 | 101%
77 | COc1ccc2c(c1)CC(C(=O)Nc1cc(OC)c(OC)c(OC)c1)CO2 (stereo not drawn) | 83%
78 | O=C1C=CC(=O)C(c2ccc(Cl)cc2)=C1 | 66%
79 | Cn1c(-c2ccccc2)cnc1SCc1ccccc1 | 108%
80 | CCOC(=O)c1c(S(=O)(=O)N2CCC(C(=O)Nc3ccc(OCC)cc3)CC2)c(C)n(C)c1C | 99%
81 | Cc1ccc(Cn2c(CCCNC(=O)c3ccco3)nc3ccccc32)cc1 | 77%
82 | CCOC(=O)c1ccc(N2C(=O)c3n[nH]c(-c4ccco4)c3C2c2cccc(O)c2)cc1 (stereo not drawn) | -8% (active)
83 | Cc1cccc(N2CCN(C(=O)C3CCCN(S(=O)(=O)c4ccc5c(c4)oc(=O)n5C)C3)CC2)c1C (stereo not drawn) | 84%
84 | CCCOc1ccc(-c2nc3ccccc3c(=O)o2)cc1 | 64%
85 | COc1ccc(CCNC(=O)c2nc(SCc3ccc(C)cc3)ncc2Cl)cc1OC | 65%
86 | Cc1cc(NC(=O)N2CC=C(c3c[nH]c4ccccc34)CC2)ccc1Br | 81%
87 | COCCCNC(=O)c1[nH]c2ccccc2c1Sc1ccc(C)cc1 | 69%
88 | CCOc1ccc(-c2nc3ccccc3c(=O)o2)cc1 | 68%
89 | COc1ccc(CNC(=O)CN(c2cc(C)cc(C)c2)S(=O)(=O)c2c(C)[nH]c(=O)[nH]c2=O)cc1 | 86%
90 | CNC(=O)c1c[nH]c2ccc(S(=O)(=O)Nc3cccc(Cl)c3C)cc2c1=O | 91%
91 | CCC(c1nnnn1CCc1ccccc1)N(Cc1ccco1)Cc1cc2cc(C)ccc2[nH]c1=O (stereo not drawn) | 62%
92 | CCSc1ncc(Cl)c(C(=O)N(Cc2ccccc2)Cc2ccco2)n1 | 106%
93 | CCc1ccc(-c2cc(C)no2)cc1S(=O)(=O)N1CCN(c2cccc(Cl)c2)CC1 | 89%
